# According to PubChem BioAssay AID504727 (Broad Institute, 2011):
# Values without a mark were called inactive. The source made the active and inactive calls.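 How the source made its calls: active means fitted half-maximal concentration AC50 at or below ten times the highest valid tested dose, with signal falling as DNA is displaced (actives reach about 34 µM in these data); inconclusive means flat fit at moderate signal loss, or poor fit quality; inactive means the rest, including signal rising instead of falling.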
# Assay: acridine orange-DNA binding displacement – biochemical, fluorescence polarization, cherry-picked samples, set 2, artefact control for KSHV LANA DNA-binding inhibitor project, dose response (AID 504727);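 on activity change, negative = DNA displacement: 0% = median of neutral control wells and -100% = mitoxantrone positive control wells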
# Details: series mostly up to 35 µM; activity change, negative = DNA displacement: at the top concentration
Compound,"activity change, negative = DNA displacement",AC50
CCN(CC(=O)Nc1ccc(OC)cc1)C(=O)c1cc([N+](=O)[O-])ccc1N1CCOCC1,-1.23%,
CCNC(=O)COC(=O)c1cccc(Br)c1,0.49%,
Cn1c(N)c(C(=O)COC(=O)c2ccc(Cl)c(S(=O)(=O)N3CCCC3)c2)c(=O)n(C)c1=O,1.05%,
COC(=O)C1=C(N)OC2=C(C(=O)CCC2)C1c1cccs1 (stereo not drawn),6.28%,
CCOC(=O)C1Nc2ccccc2C2C(O)C(O)CC12 (stereo not drawn),3.73%,
CCCCn1c(N)c(N(CCOC)C(=O)c2cc(C)oc2C)c(=O)[nH]c1=O,-2.07%,
O=C(OCC(=O)N1N=C(c2ccc(Cl)cc2)CC1c1ccco1)c1cccnc1 (stereo not drawn),6.32%,
NC1=NC[C@@H](Cc2ccc(O)cc2)N1CCc1cc(C(F)(F)F)cc(C(F)(F)F)c1,4.46%,
COc1ccc(CC(=O)O/N=C(\N)c2ccc(OC)cc2)cc1,2.52%,
Cn1c(=O)c(N)c2c3c(c(Br)ccc31)C(=O)c1ccccc1-2,,2.99 µM (active)
CC(=O)Nc1ccc(S(=O)(=O)Nc2ccccc2N2CCOCC2)cc1,4.06%,
Clc1ccc(C2=CC(c3ccco3)n3ncnc3N2)cc1 (stereo not drawn),-14.4%,
Nc1c(/C=C2/C=CC(=O)C(O)=C2)c(=O)nc2sc(CC(=O)N3CCCC3)nn12,5.34%,
CC(C)=C[C@@H]1C[C@H](C)[C@H]2CC[C@H](C)c3c(O[C@@H]4O[C@@H](C)[C@@H](O)[C@@H](O)[C@@H]4O)c(O)c(C)c1c32,4.1%,
CN(C)/C=C1\C=C2C(=O)c3ccccc3N2C1=O,,0.065 µM (active)
CC(C)CC(=O)Nc1nnc(CSCc2ccc(F)cc2)s1,5.86%,
O=C(c1cccc(S(=O)(=O)NCc2ccccc2)c1)N1CCN(c2ccccc2Cl)CC1,0%,
CCOC(=O)c1ccc[n+](CC(=O)c2ccc(OC)cc2)c1,-0.822%,
C=CCNC(=O)c1cn(CC)c2cc(N3CCN(C(=O)c4ccco4)CC3)c(F)cc2c1=O,-5.64%,

Compound,"activity change, negative = DNA displacement",AC50
CC(C(=O)O)N1C(=O)/C(=C/C=C/c2ccco2)SC1=S (stereo not drawn),14.1%,
Cc1ccc(/C=C/S(=O)(=O)N2CCC(C(=O)O)CC2)cc1,2.52%,
COc1ccc(-c2csc(NC(=O)CSc3nc(C)nc4sc(C(=O)O)c(C)c34)n2)cc1,23.2%,
C=CCOC(=O)C1=C[C@H](c2csc3ccccc23)C[C@H](OCc2ccc(CO)cc2)O1,3.64%,
O=C(COc1ccccc1Cc1ccccc1)NCCCN1CCOCC1,,33.9 µM (active)
O=C(CN1CC[C@@]2(O)CCCC[C@H]2[C@@H]1c1ccc(F)cc1)NCc1ccco1,-2.12%,
Cc1ccc(C(=O)O)cc1N1C(=O)c2cccc3c([N+](=O)[O-])ccc(c23)C1=O,-4.44%,
O=C(O)/C=C/C(=O)Nc1ccc(Cc2ccc(NC(=O)/C=C/C(=O)O)cc2)cc1,-6.62%,
CN(C)CCNc1ccc2ncn3c4ccc(O)cc4c(=O)c1c23,,8.68 µM (active)
CCOC(=O)c1cnc(SC)nc1Sc1ccc(Cl)cc1Cl,6.11%,
COc1ccc(NC(=O)Cc2nnc(SCC(=O)Nc3nccs3)n2C)cc1,4.06%,
COC(=O)C1CCN(C(=O)COC(=O)Cc2c[nH]c3ccccc23)CC1,3.51%,
COC(=O)c1sc(C(F)(F)F)c(-c2ccccc2)c1S(=O)(=O)N1CCOCC1,2.04%,
Cc1sc2nnn(CC(=O)N3CCN(C(=O)c4ccco4)CC3)c(=O)c2c1C,-0.188%,
CN1CCN(C(=S)c2ccc(N(C)C)cc2)CC1,3.14%,
Cc1cccc(N2C(=O)c3cccc4c(N(C)CCO)ccc(c34)C2=O)c1,-12.6%,
O=C1c2ccccc2C(=O)C1c1ccccn1,-2.43%,
Cc1cc(NC(=O)CSc2nnc(COc3cccc(C)c3C)n2C)no1,5.58%,
CSC(=NS(=O)(=O)c1ccc(N)cc1)NS(=O)(=O)c1cccs1,5.36%,
